PubChem BioAssay (EPA / NIEHS)
Records with an inconclusive call do not appear. More than one record can exist for a structure, and the calls need not agree. Active and inactive are the calls of the source. The calls were made as follows, unless noted: active = hit-call score of the fitted dose curve at least 0.9, where 1 is the maximum; inconclusive = response in the unintended direction; inactive = score below 0.9.

Key:
[1] = read-out: Thyroid Hormone Responsive (THRSP), THRSP (gene 7069); experiment: LTEA_HepaRG_THRSP: Life Technologies and Expression Analysis (LTEA) Assay for Thyroid Hormone Responsive (THRSP) using HepaRG (AID 2283536; active = hit-call score of the fitted dose curve at least 0.9, where 1 is the maximum; inactive = score below 0.9); settings: mRNA level, 48 h; actives raise or lower the signal
Method in brief: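 qRT-PCR read-out (Fluidigm TaqMan), housekeeping-normalized (ACTB/GAPDH/POLR2A). HepaRG, 48 h chemical exposure, 8-pt half-log series from 100 uM in 0.5% DMSO, duplicates. Bidirectional curve fit vs 0.5% DMSO baseline.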

[2] = read-out: Cellular tumor antigen p53 (Homo sapiens) (UniProt P04637); experiment: LTEA_HepaRG_TP53: Life Technologies and Expression Analysis (LTEA) Assay for Tumor Protein P53 (TP53) using HepaRG (AID 2283537; active = hit-call score of the fitted dose curve at least 0.9, where 1 is the maximum; inactive = score below 0.9); settings: mRNA level, 48 h; actives raise or lower the signal
Method in brief: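 TP53 transcript measured by qRT-PCR, normalized to three housekeeping genes, after 48 h treatment of human HepaRG cultures with chemicals from 100 uM downward in half-log steps (0.5% DMSO vehicle, serum-free induction medium). Up- or down-regulation fitted against DMSO.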

[3] = read-out: UDP glucuronosyltransferase (UGT1A1), UGT1A1 (gene 54658); experiment: LTEA_HepaRG_UGT1A1: Life Technologies and Expression Analysis (LTEA) Assay for UDP glucuronosyltransferase (UGT1A1) using HepaRG (AID 2283538; active = hit-call score of the fitted dose curve at least 0.9, where 1 is the maximum; inactive = score below 0.9); settings: mRNA level, 48 h; actives raise or lower the signal
Method in brief: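 Cells are plated, cultured 48 h, switched to serum-free induction medium, then dosed 48 h at eight concentrations (max 100 uM, 0.5% DMSO). RNA is isolated and UGT1A1 expression measured by qRT-PCR; changes versus DMSO are fitted in both directions.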

[4] = read-out: UDP glucuronosyltransferase (UGT1A6), UGT1A6 (gene 54578); experiment: LTEA_HepaRG_UGT1A6: Life Technologies and Expression Analysis (LTEA) Assay for UDP glucuronosyltransferase (UGT1A6) using HepaRG (AID 2283539; active = hit-call score of the fitted dose curve at least 0.9, where 1 is the maximum; inactive = score below 0.9); settings: mRNA level, 48 h; actives raise or lower the signal
Method in brief: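 Measures mRNA change in HepaRG hepatic cells exposed 48 h to chemicals (eight-point, maximum 100 uM, 0.5% DMSO vehicle) in serum-free induction medium. Expression normalized to endogenous controls; DMSO served as negative control and baseline.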

[5] = read-out: X-box binding protein 1 (XBP1), XBP1 (gene 7494); experiment: LTEA_HepaRG_XBP1: Life Technologies and Expression Analysis (LTEA) Assay for X-box binding protein 1 (XBP1) using HepaRG (AID 2283540; active = hit-call score of the fitted dose curve at least 0.9, where 1 is the maximum; inactive = score below 0.9); settings: mRNA level, 48 h; actives raise or lower the signal
Method in brief: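 Eight concentrations (half-log, highest 100 uM, 0.5% DMSO) tested in duplicate on HepaRG cells over 48 h in serum-free induction medium; qRT-PCR of XBP1 normalised to ACTB, GAPDH, POLR2A.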

[6] = LTEA_HepaRG_LDH_cytotoxicity: Cytotoxicity Assessment in the Life Technologies and Expression Analysis (LTEA) Assay (AID 2283563)
Method in brief: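 Spent-medium LDH after 48 h chemical exposure of HepaRG cells in serum-free induction medium; eight concentrations, half-log dilutions from 100 uM, duplicate wells, fitted upward relative to 0.5% DMSO.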

[7] = TOX21_p53_BLA_p2_viability: Viability Assessment in the Tox21 HCT-116 p53 Agonism Beta-lactamase Assay, Phase 2 (AID 2283591);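 also: compound exposure lasted 16 h at 37 °C; actives lower the ATP signal meaning cytotoxicity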
Method in brief: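 HCT116 p53-bla cells, 4000/well, dosed after 5 h plating (217-fold dilution of DMSO stocks) and incubated 16 h at 37C. Viability taken as cellular ATP by CellTiter-Glo luminescence after 30 min RT; signal loss marks cytotoxicity.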

[8] = target: Cellular tumor antigen p53 (Homo sapiens) (UniProt P04637); experiment: TOX21_p53_BLA_p2_ratio: Tox21 HCT-116 p53 Agonism Beta-lactamase Assay, Ratio, Phase 2 (AID 2283592)
Sequence of Cellular tumor antigen p53 (Homo sapiens) (P04637 whole entry, looked up): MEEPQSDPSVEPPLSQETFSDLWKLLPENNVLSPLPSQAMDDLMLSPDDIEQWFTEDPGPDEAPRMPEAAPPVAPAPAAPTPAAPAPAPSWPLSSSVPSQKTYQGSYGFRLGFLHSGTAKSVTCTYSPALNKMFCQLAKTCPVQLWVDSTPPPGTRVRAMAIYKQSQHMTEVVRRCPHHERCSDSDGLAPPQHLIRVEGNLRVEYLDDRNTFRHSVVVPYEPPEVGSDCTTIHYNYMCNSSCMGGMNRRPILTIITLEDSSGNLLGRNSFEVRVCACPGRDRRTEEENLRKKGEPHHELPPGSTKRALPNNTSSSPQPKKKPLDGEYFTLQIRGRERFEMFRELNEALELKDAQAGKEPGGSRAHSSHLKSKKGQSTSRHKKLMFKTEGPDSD
Method in brief: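 DMSO-normalized, positive-direction endpoint derived from the 460 nm/530 nm FRET ratio in HCT116 p53 beta-lactamase reporter cells exposed 16 h at 37C and loaded with CCF4-AM for 2 h.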

[9] = TOX21_p53_BLA_p3_viability: Viability Assessment in the Tox21 HCT-116 p53 Agonism Beta-lactamase Assay, Phase 3 (AID 2283593);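 also: cells exposed to compound for 16 h before reading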
Method in brief: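 HCT116 cells, 4000/well, dosed 5 h after plating by pin transfer (217-fold dilution from DMSO stock) and incubated 16 h at 37C, 5% CO2. Viability read as ATP luminescence with CellTiter-Glo after 30 min at room temperature.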

[10] = target: Cellular tumor antigen p53 (Homo sapiens) (UniProt P04637); experiment: TOX21_p53_BLA_p3_ratio: Tox21 HCT-116 p53 Agonism Beta-lactamase Assay, Ratio, Phase 3 (AID 2283596)
Method in brief: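 Cells were seeded at 4000/well, rested 5 h at 37C, then dosed with DMSO compound solutions (217-fold dilution) for 16 h. CCF4-AM substrate was loaded for 2 h at room temperature, and the 460/530 nm emission ratio was fitted for gain of signal versus DMSO.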

[11] = TOX21_p53_BLA_p4_viability: Viability Assessment in the Tox21 HCT-116 p53 Agonism Beta-lactamase Assay, Phase 4 (AID 2283597);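 also: hits lower the luminescence signal meaning cytotoxicity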
Method in brief: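 In this multiplexed secondary endpoint, HCT116 cells (4000 per well, compound at 5 h, 16 h treatment) received CellTiter-Glo after the beta-lactamase read. Luminescence after 30 min RT reflects ATP, and falling signal marks cytotoxicity.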

[12] = target: Cellular tumor antigen p53 (Homo sapiens) (UniProt P04637); experiment: TOX21_p53_BLA_p5_ratio: Tox21 HCT-116 p53 Agonism Beta-lactamase Assay, Ratio, Phase 5 (AID 2283599)
Method in brief: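 HCT-116 p53-bla cells (4000/well) plated 5 h, dosed with compound (217-fold DMSO dilution) for 16 h at 37 C; CCF4-AM substrate 2 h at room temperature. Activity is the 460/530 nm emission ratio (405 nm excitation), fitted in gain-of-signal direction versus DMSO.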

[13] = TOX21_p53_BLA_p5_viability: Viability Assessment in the Tox21 HCT-116 p53 Agonism Beta-lactamase Assay, Phase 5 (AID 2283600)
Method in brief: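 Here cell health was gauged by ATP levels in wells holding 4000 cells, each treated 16 h with DMSO-delivered compounds at 217-fold dilution; reduced luminescence marked toxicity.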

[14] = target: Cellular tumor antigen p53 (Homo sapiens) (UniProt P04637); experiment: TOX21_p53_BLA_p4_ratio: Tox21 HCT-116 p53 Agonism Beta-lactamase Assay, Ratio, Phase 4 (AID 2283601)
Method in brief: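 HCT-116 p53 beta-lactamase reporter cells (4000/well) preincubated 5 h, then compound (217-fold dilution of DMSO stock) for 16 h at 37C. CCF4-AM substrate added 2 h at room temperature; 460/530 nm emission ratio fitted upward versus DMSO.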

[15] = Tanguay_ZF_120hpf_MORT_legacy: (Legacy) Oregon State University Tanguay Lab 120 Hour Post-fertilization zebrafish Assay for Mortality (AID 2283633)
Method in brief: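 Single dechorionated Tropical 5D embryos were held with test chemical (0.64% DMSO final) from 6 to 120 hpf at 28C under foil. Deaths at 24 or 120 hpf were recorded as binary calls, analysed for increase over DMSO controls.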

[16] = Tanguay_ZF_120hpf_YSE_legacy: (Legacy) Oregon State University Tanguay Lab 120 Hour Post-fertilization zebrafish Assay for Yolk Sac Edema (AID 2283634);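 as to AC50: actives raise the incidence of yolk sac edema above the DMSO baseline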
Method in brief: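 Single dechorionated embryos were held in sealed plates at 28C with test chemical (0.64% DMSO final) from 6 hpf until 120 hpf. Edema of the yolk sac was then recorded as a binary endpoint; non-mortality endpoints were skipped for dead embryos.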

[17] = Tanguay_ZF_120hpf_AXIS_legacy: (Legacy) Oregon State University Tanguay Lab 120 Hour Post-fertilization zebrafish Assay for Body Axis Malformation (AID 2283635);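 as to AC50: potency for an increased fraction of larvae scored with body axis malformation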
Method in brief: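 Each dechorionated embryo was exposed alone from 6 hpf, with DMSO at 0.64% (vol/vol) and trimethyltin chloride 5 uM as positive control. Axis malformation was recorded at 120 hpf unless the embryo had died.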

[18] = Tanguay_ZF_120hpf_EYE_legacy: (Legacy) Oregon State University Tanguay Lab 120 Hour Post-fertilization zebrafish Assay for Eye Malformation (AID 2283636);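 also: binary presence or absence of eye malformation scored by brightfield in 120 hpf larvae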
Method in brief: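 5D wild-type embryos, pronase-dechorionated at 4 hpf; static exposure 6–120 hpf, 28C, dark; DMSO 0.64% final; 5uM trimethyltin chloride positive control. Binary eye-defect scoring at 120 hpf; dead embryos not scored.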

[19] = Tanguay_ZF_120hpf_SNOU_legacy: (Legacy) Oregon State University Tanguay Lab 120 Hour Post-fertilization zebrafish Assay for Snout Malformation (AID 2283637)
Method in brief: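 Binary brightfield scoring of snout malformation at 120 hpf. Dechorionated 5D wild-type embryos, one per well, static exposure from 6 hpf at 28C, sealed and dark; final DMSO 0.64% (vol/vol), DMSO as baseline; 5uM trimethyltin chloride positive control.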

[20] = ATG_XTT_Cytotoxicity: Cytotoxicity Assessment in the Attagene TRANS-FACTORIAL HepG2 Assay (AID 2283584)
Method in brief: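 24 h chemical exposure of reporter-transfected HepG2; XTT signal loss vs DMSO indicates cytotoxicity.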

Measured: AC50

CON=C(C(=O)OC)c1ccccc1CON=C(C)c1cccc(C(F)(F)F)c1
active: [1] 50 µM | [3] 6.06 µM | [8] 1.25 µM | [10] 3.12 µM | [12] 2.24 µM | [14] 1.65 µM | [16] 7.29 µM | [18] 5.22 µM | [19] 4.07 µM
not listed: [20]
inactive: all other assays above

COc1ccc(C(=CC(=O)N2CCOCC2)c2ccc(Cl)cc2)cc1OC
active: [1] 63.8 µM | [3] 11.1 µM | [16] 48.3 µM | [17] 9.11 µM | [18] 16.4 µM | [19] 35.4 µM
not listed: [8] | [9] | [12]
inactive: all other assays above

COc1cc(OC)nc(Sc2cccc(Cl)c2C(=O)O)n1
not listed: [20]
inactive: all other assays above

CCC(=O)Nc1ccc(Cl)c(Cl)c1
inactive: [1] | [2] | [4] | [5] | [6] | [20] | [7] | [8] | [9] | [10] | [11] | [12] | [13] | [14] | [15] | [16] | [17] | [18] | [19]
active: [3] 26.7 µM | [8] 88 µM | [10] 72.7 µM

COP(=O)(OC)C(O)C(Cl)(Cl)Cl (configuration not stated)
active: [3] 0.0534 µM | [4] 103 nM | [16] 56.1 µM
not listed: [20]
inactive: all other assays above

COc1cccc(C(=O)NN(C(=O)c2cc(C)cc(C)c2)C(C)(C)C)c1C
active: [1] 12.2 µM | [3] 2.32 µM
not listed: [10] | [11] | [12] | [20]
inactive: all other assays above
